According to PubChem BioAssay AID489018 (Southern Research Specialized Biocontainment Screening …, 2010):
The whole screen tested about 2,300 compounds, of which about 350 (15%) were called active. Only a sample is shown. Potency and affinity values are given separately. Values without a mark were called inactive. How the calls were made is not given here.

assay: HepG2 cell cytotoxicity, dose response, cytotoxicity control for non-replicating M. tuberculosis project (AID 489018); details: series mostly up to 20 µM; viability: at the top concentration;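 further: HepG2 human liver cells; 100% = vehicle-treated cells and 0% = background signal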

Point of comparison: `Cc1cc(Cl)ccc1OCC(=O)NNC(=O)c1cnccn1`, “viability” value 100% [at 5 µM]. Against it:
- COc1ccc(C(=O)OCn2nnc3ccccc3c2=O)cc1[N+](=O)[O-] — higher, 112% [at 5 µM]
- C/C(=N\Nc1nc2ccccc2[nH]1)c1cc2ccccc2o1 — lower, 89.5% [at 5 µM]
- COc1cc(Cl)cc(/C=N/NC(N)=O)c1O — higher, 103% [at 5 µM]
- Cc1cc(N/N=C/c2ccccc2[N+](=O)[O-])nc(-n2nc(C)cc2C)n1 — lower, 82.7% [at 5 µM]
- CCc1nnc(NC(=O)c2cc3ccccc3oc2=O)s1 — higher, 111% [at 5 µM]
- Cn1c(=O)[nH]c(=O)c2c1nc([N+](=O)[O-])n2Cc1ccccc1 — lower, 75.2% [at 5 µM]
- O=c1[nH]c2ccccc2c2oc(CCl)nc12 — higher, 105% [at 5 µM]
- COc1cccc(COC(=O)CCNC(=O)c2ccc(Br)cc2)c1OC — higher, 101% [at 5 µM]
- O=C(Nc1nnc(-c2ccco2)o1)c1ccc(Cl)s1 — the same, 100% [at 5 µM]
- CCOc1ccc(OCCSc2ccc(S(=O)(=O)N3CCN(C)CC3)cn2)cc1 — lower, 96.9% [at 5 µM]
- O=C(N/N=C\c1ccc([N+](=O)[O-])s1)c1cncc(Br)c1 — lower, 86.6% [at 5 µM]
- Cc1c(C(=O)N(C)C)sc2nc(-c3ccccn3)[nH]c(=O)c12 — higher, 105% [at 5 µM]
- CN(C)CCCNc1nc2sc3c(c2c(=O)n1CCc1ccccc1)CCCCC3 — lower, 86.3% [at 5 µM]
- Cc1ccccc1NC(=O)c1ccc([N+](=O)[O-])o1 — higher, 102% [at 5 µM]
- O=C(CC(=O)c1cc(Cl)ccc1O)c1ccccc1 — higher, 102% [at 5 µM]
- O=C(N/N=C\c1ccc([N+](=O)[O-])o1)c1cncc(Br)c1 — higher, 109% [at 5 µM]
- Brc1c(-c2ccc3c(c2)OCO3)nc2ncccn12 — lower, 86.5% [at 5 µM]
- CC(C)(C)c1ccccc1OCCOCCN1CCCCCC1 — lower, 98.4% [at 5 µM]
- c1ccc(Nc2nc(-c3ccccn3)cs2)cc1 — higher, 101% [at 5 µM]
- O=C(CCS(=O)(=O)Cc1ccccc1)Nc1ncc([N+](=O)[O-])s1 — higher, 112% [at 5 µM]
- Cc1[nH]n(-c2cccc(Cl)c2)c(=O)c1/C=N/n1c(C)nc2ccccc2c1=O — higher, 109% [at 5 µM]
- COc1ccc(/C=C/c2nc3ccccc3c(=O)o2)cc1 — higher, 113% [at 5 µM]
- CC(=O)c1ccc(OC(=O)c2ccc(-n3nc(C)cc3C)cc2)cc1 — higher, 103% [at 5 µM]
- COc1cc(OC)cc(C(=O)NNC(=O)c2ccccn2)c1 — lower, 82.4% [at 5 µM]

Point of comparison: `NC(N)=N/N=C/c1cccc([N+](=O)[O-])c1O`, “viability” value 99.4%. Against it:
- COc1ccc(C(=O)C2CCCN(C(=O)c3ccc(CSC)o3)C2)cc1F (stereo unspecified) — higher, 101%
- O=C(N/N=C/c1ccc[nH]1)c1ccncc1 — lower, 97.8%
- CCOC(=O)CC(=O)Nc1ccc(C(=O)OCC)cc1 — lower, 96.9%
- O=C(N/N=C/c1cccc([N+](=O)[O-])c1O)c1cccs1 — lower, 90%
- O=C(NNc1nc2ccccc2s1)Nc1ccc(F)cc1 — lower, 95%
- O=C(N/N=C/C=C/c1ccccc1[N+](=O)[O-])c1ccncc1 — lower, 95.8%
- C=CCc1cc(Cl)ccc1OCCCn1ccnc1 — lower, 90.9%
- COc1ccc(C2(O)CCN(CC(=O)Nc3nc(-c4ccccc4)cs3)CC2)cc1 — lower, 74.6%
- Cc1onc(-c2ccccc2Cl)c1C(=O)O/N=C(\N)c1ccc([N+](=O)[O-])o1 — lower, 82.2%
- CCC(CC)COC(=O)C(C#N)c1nc2ccccc2nc1N1CCN(CC)CC1 (stereo unspecified) — lower, 80.2%
- NCCOc1ccc(C23CC4CC(CC(C4)C2)C3)cc1 — lower, 92.4%
- N=C1/C(=C/c2ccc(OC(=O)c3ccco3)cc2)C(=O)N=C2SC=CN12 — lower, 98.9%
- COC(=O)CN(C#N)c1nc(N(C)C)nc(N(C)C)n1 — higher, 101%
- O=C(N/N=C/c1ccc(O)cc1)c1cccc(C(F)(F)F)c1 — lower, 95.1%
- O=C(Nc1nnc(C2=COCCO2)o1)c1cccc(C(F)(F)F)c1 — lower, 74.1%
- COc1cccc(CN2CCC(N(CCc3ccccc3)Cc3ccccc3)CC2)c1OC — lower, 73.7%
- OCC#CCSc1nnc(-c2ccc(Br)cc2)o1 — lower, 98.8%
- CCOC(=O)COc1ccc(C(=O)Nc2cccc(Cl)c2C)cc1 — lower, 90.5%
- O=C(NNC1=Nc2ccccc2SC1)c1ccc(F)cc1 — lower, 80.8%
- O=C(Nc1nnc(-c2ccc(Br)cc2)o1)c1ccco1 — lower, 90.6%
- CCOc1cc(-c2nnc(NC(=O)c3ccco3)o2)cc(OCC)c1OCC — lower, 71.3%
- COC(=O)c1ccc(Sc2nnnn2-c2ccccc2)c([N+](=O)[O-])c1 — lower, 98.1%
- FC(F)c1nnc2ccc(Cl)nn12 — higher, 116%
- O=C(N/N=C/c1ccc([N+](=O)[O-])s1)c1cccnc1 — lower, 70.9%
- O=C(COc1ccccc1)Nc1nnc(-c2ccc3c(c2)CCCC3)o1 — higher, 101%
- CN(C)CCCn1c(=O)n(C2CCCCC2)c(=O)c2c3c(sc21)CCCCC3 — lower, 75.5%
- Cn1c(O)c(C(=Nc2ccccc2)SCc2ccccc2Cl)c(=O)n(C)c1=O — lower, 75%
- C=CCOc1ccc(CNCCO)cc1OCC — higher, 104%
- CCc1cc(OCCCCNCc2ccccc2)ccc1Cl — lower, 97.5%
- C/C(=N/Nc1ccnc2cc(Cl)ccc12)c1ccc(N)cc1 — lower, 74.7%
- CC1CCN(C(=O)COC(=O)c2cc3ccccc3cc2O)CC1 — lower, 93.4%
- CCc1c(C)c2ccc(OCC(=O)OC)cc2oc1=O — lower, 99%
- COc1n[nH]c(C(=O)Nc2cc(F)ccc2C)c1[N+](=O)[O-] — lower, 75.7%
- Nc1nonc1C(=O)N/N=C/c1ccc([N+](=O)[O-])o1 — lower, 82.7%
- Cc1cc(C)cc(OCC(=O)N/N=C/c2ccc([N+](=O)[O-])o2)c1 — lower, 92%
- O=[N+]([O-])c1ccc(/C=N/NS(=O)(=O)c2ccc(Cl)cc2)o1 — higher, 103%
- COc1ccc(C(=O)NCC(=O)N/N=C/c2ccc([N+](=O)[O-])o2)cc1OC — lower, 91.9%
- Cc1cc(C(=O)N/N=C/c2ccc([N+](=O)[O-])o2)c(C)o1 — lower, 88.4%
- Cc1cccc(NC(=O)c2ccc([N+](=O)[O-])o2)c1C — lower, 95%
- O=C(Nc1ccccc1)c1cc2ccccc2o1 — lower, 85.3%
- CN1C(c2ccccc2)CC(=NO)CC1c1ccccc1 (stereo unspecified) — higher, 108%
- COc1ccccc1NC(=O)c1cnc(SC)nc1 — higher, 118%
- COc1ccc(-c2noc(-c3cc4ccccc4oc3=O)n2)cc1 — higher, 100%
- O=C(N/N=C/c1ccc(Br)s1)c1ccccc1[N+](=O)[O-] — lower, 90.1%
- CCc1nnc(N/N=C/c2ccc(-c3ccc([N+](=O)[O-])cc3)o2)n1N — lower, 95.3%
- Cc1nonc1C(=O)N/N=C/c1ccc([N+](=O)[O-])o1 — lower, 96.3%
- O=C(N/N=C/c1ccc([N+](=O)[O-])o1)c1sc2ccccc2c1Cl — lower, 78.8%
- CCCCCCCC(=O)N/N=C/c1ccc([N+](=O)[O-])o1 — lower, 97.7%
- Cc1ccc(OCC(=O)N/N=C/c2ccc([N+](=O)[O-])o2)cc1 — lower, 95.7%
- COc1ccccc1OCC(=O)N/N=C/C=C/c1ccc([N+](=O)[O-])o1 — lower, 93.9%
- O=C(N/N=C\c1ccc([N+](=O)[O-])o1)C1COc2ccccc2O1 (stereo unspecified) — higher, 101%
- O=C(Nc1ccc(N2CCN(C(=O)c3ccco3)CC2)c(Cl)c1)c1cccs1 — lower, 72%
- COC(=O)c1ccccc1Sc1ncnc2onc(C)c12 — higher, 113%
- Cc1c(Cl)cccc1-c1ccc(CNCc2ccccn2)o1 — lower, 94.3%
- N#Cc1nc(-c2ccc(OCc3ccccc3)cc2)oc1NCCCn1ccnc1 — lower, 77.7%
- CCOC(=O)C(C)Oc1cc(Cl)c(C=O)cc1OC (stereo unspecified) — lower, 94.7%
- N/N=C(/Cc1nc2ccccc2[nH]1)c1ccc([N+](=O)[O-])cc1 — lower, 96.1%
- O=C(Nc1cc(C(F)(F)F)ccc1-n1cncn1)c1ccc([N+](=O)[O-])o1 — higher, 103%
- COc1ccccc1-c1nnc(Sc2nc([N+](=O)[O-])nn2C)o1 — lower, 90.9%
- Cc1cc(C)c(C(=O)COC(=O)c2ccc([N+](=O)[O-])o2)cc1C — higher, 105%
- COc1ccc2cc(C(=O)C3CCCN(Cc4cccc(C)n4)C3)ccc2c1 (stereo unspecified) — lower, 96.1%
- CCCCOc1ccc(NC(=O)CN2CCN(Cc3ccccc3)CC2)cc1 — lower, 96.9%
- CS/C(Nc1cc(Cl)ccc1Cl)=C(/C#N)C(=O)c1ccco1 — lower, 87.2%
- Cc1[nH]c2ccccc2c1C(=O)COC(=O)c1ccc([N+](=O)[O-])s1 — higher, 114%
- c1ccc(-c2n[nH]c(-c3ccccn3)n2)nc1 — lower, 93.6%
- COC(=O)C(C)Oc1ccc2cc(-c3ccccc3)c(=O)oc2c1 (stereo unspecified) — higher, 103%
- O=S(=O)(c1ccc(OCC2CO2)cc1)c1ccc(OCC2CO2)cc1 (stereo unspecified) — lower, 75.9%
- Cc1ccccc1C(=O)NN1CC(C(=O)OCc2ccc(Cl)c(Cl)c2)CC1=O (stereo unspecified) — higher, 119%
- CCC(C)c1ccc(OCCn2ccnc2)cc1 (stereo unspecified) — lower, 80%
- Cc1ccc2nc(C)c3c(c2c1)COC3 — higher, 104%
- CC(C)(C)NCC1(CO)SC(N)=NC1=O (stereo unspecified) — higher, 106%
- CCOC(=O)/C=C1\Nc2ccccc2OC1=O — lower, 77.3%
- COc1cc(NC(=O)C/C(C)=N/NC(=O)c2cccs2)c(OC)cc1Cl — lower, 73.3%
- O=C(Nc1nnc(-c2ccco2)o1)c1cccc2ccccc12 — higher, 108%
- COC(=O)c1cc(-c2ccc(OC)cc2)on1 — higher, 116%
- Cn1nnc(NC(=O)COc2ccc(C3CCCCC3)cc2)n1 — higher, 106%
- O=Cc1ccnc(-c2ccc(OC(=O)c3ccco3)cc2)n1 — higher, 101%
- Cc1ccc(N/N=C2\CS(=O)(=O)N(C)c3ccsc32)cc1 — higher, 101%
- O=C(N/N=C/c1ccc(Br)s1)c1cccnc1 — lower, 94%
- O=C(N/N=C/c1ccc[nH]1)c1cccnc1 — lower, 90.3%
- O=C(N/N=C/c1ccccn1)c1cc([N+](=O)[O-])cc([N+](=O)[O-])c1 — lower, 97.3%
- COc1cccc(NC(=O)c2ccc(C(=O)c3ccccc3)o2)c1 — lower, 96.3%
- COc1ccc(C(=O)N/N=C/c2cccc3cccnc23)cc1 — lower, 73%
- COc1ccc(OCC(=O)NNC(=O)c2ccccn2)cc1 — higher, 102%
- O=C(N/N=C/c1ccccn1)c1cccc([N+](=O)[O-])c1 — lower, 99.3%
- Cc1ccc2[nH]c(C)c(CCNC(=O)c3cc4cc([N+](=O)[O-])ccc4oc3=O)c2c1 — higher, 101%
- Cc1cccc(NCCC(=O)c2ccc([N+](=O)[O-])cc2)c1C — lower, 96.3%
- CC(C)c1ccc(C2=C(O)c3ccccc3C(=O)C2=O)cc1 — lower, 88.6%
- O=C(CC1CCCC1)OCn1nnc2ccccc2c1=O — higher, 109%
- O=C(c1cc([N+](=O)[O-])cc([N+](=O)[O-])c1)N(Cc1nnc(-c2ccccc2Cl)o1)C1CC1 — lower, 91.3%
